Inconclusive results are not listed. A call without a number means that no potency is given here. The source made the active and inactive calls. Calls follow the shape of the dose curve; as a rule, active = well fitted curve in the direction sought with a large enough effect; inconclusive = small, poorly fitted or top-dose-only effect, or another doubt; inactive = no such curve, though single readings can be large; an effect the other way counts as inactive or inconclusive.
Legend:
MKL-2 = assay: qHTS assay to identify novel small-molecules to repurpose for Merkel cell carcinoma treatment (AID 1296009); conditions: MCC and control cell lines, CellTiter-Glo viability, 72 h; series mostly up to 46 µM; also: nearly all actives have a fitted effect of over 60% in size
How it was run: (§1)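 CellTiter-Glo luminescence after 72 hr compound exposure at 37 degree celsius gave cell viability. Libraries NPC and MIPE were run as 8- and 11-point dose responses; RLUs normalized to DMSO (negative) and no-cell (cytotoxicity) controls.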

C33A = assay: Primary qHTS to identify gynecologic anti-cancer compounds using libraries of approved drugs and bioactive compounds (AID 1345084); conditions: Gynecologic cancer cell panel viability, ATPlite luminescence, 48 h; series mostly up to 57.5 µM; also: nearly all actives have a fitted effect of over 55% in size
How it was run: (§2)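 Cell viability after 48 h drug treatment, ATPlite luminescence readout; five doses.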

Es-2 = assay: as above; conditions: Gynecologic cancer cell panel viability, ATPlite luminescence, 48 h; series mostly up to 57.5 µM
How it was run: as §2

HeLa = assay: as above; conditions: Gynecologic cancer cell panel viability, ATPlite luminescence, 48 h; series mostly up to 57.5 µM
How it was run: as §2

Hek293T = assay: as above; conditions: Gynecologic cancer cell panel viability, ATPlite luminescence, 48 h, control line for the selectivity index; series mostly up to 57.5 µM
How it was run: as §2

UISO = assay: qHTS assay to identify novel small-molecules to repurpose for Merkel cell carcinoma treatment (AID 1296009); conditions: MCC and control cell lines, CellTiter-Glo viability, 72 h; series mostly up to 46 µM; also: nearly all actives have a fitted effect of over 60% in size
How it was run: as §1

WaGa = assay: as above; conditions: MCC and control cell lines, CellTiter-Glo viability, 72 h; series mostly up to 46 µM
How it was run: as §1

CASKI = assay: Primary qHTS to identify gynecologic anti-cancer compounds using libraries of approved drugs and bioactive compounds (AID 1345084); conditions: Gynecologic cancer cell panel viability, ATPlite luminescence, 48 h; series mostly up to 57.5 µM; also: nearly all actives have a fitted effect of over 55% in size
How it was run: as §2

CAOV3 = assay: as above; conditions: Gynecologic cancer cell panel viability, ATPlite luminescence, 48 h; series mostly up to 57.5 µM
How it was run: as §2
Potency is read from the fitted curve at half-maximal effect.

| Compound | Potency (MKL-2) | Potency (C33A) | Potency (Es-2) | Potency (HeLa) | Potency (Hek293T) | Potency (UISO) | Potency (WaGa) | Potency (CASKI) | Potency (CAOV3) |
| --- | --- | --- | --- | --- | --- | --- | --- | --- | --- |
| c1nc2nc(Nc3ccc(N4CCOCC4)cc3)nc(NC3CCCCC3)c2[nH]1 | 16600 nM (active) | inactive | inactive | 2820 nM (active) | inactive |  |  |  |  |
| NC(=O)c1c(OCc2c(F)cc(Br)cc2F)nsc1NC(=O)NCCCCN1CCCC1 | inactive | inactive | inactive | inactive | inactive |  |  |  |  |
| COc1cc2c(Oc3ccc4[nH]c(C)cc4c3F)ncnc2cc1OCCCN1CCCC1 |  |  | inactive | inactive | inactive | inactive | inactive |  |  |
| Cn1c2ccccc2c2c3c(c4c5ccccc5n(CCC#N)c4c21)CNC3=O |  | inactive |  | inactive | inactive | 2090 nM (active) | 6620 nM (active) | inactive |  |
| NC(=O)Nc1cc(-c2cccc(F)c2)sc1C(=O)N[C@H]1CCCNC1 |  | 1120 nM (active) | 631 nM (active) | 1780 nM (active) | 1000 nM (active) | 4180 nM (active) | 5260 nM (active) | 1780 nM (active) | 1580 nM (active) |
| CC[C@@H]1C(=O)N(C)c2cnc(Nc3ccc(C(=O)NC4CCC(N5CCN(CC6CC6)CC5)CC4)cc3OC)nc2N1C(C)C (stereo not given in full) | 4180 nM (active) |  | 3980 nM (active) |  |  |  |  | 17800 nM (active) | 12600 nM (active) |
| COc1cc2c(Oc3ccc(-c4cnc(Nc5ccc(F)cc5)n(C)c4=O)cc3F)ccnc2cc1OCCCN1CCOCC1 |  | inactive |  |  | inactive | 11800 nM (active) |  | inactive | inactive |
| COCCn1c2c([n+](Cc3cnccn3)c1C)C(=O)c1ccccc1C2=O |  |  |  |  |  | 18.7 nM (active) | 13.2 nM (active) |  |  |

From PubChem BioAssay (NCATS)
